# Results published in the supplement of paper PMC8728848.
# This is one part of a sample in which the strongest signals are shown more often than they occur.
# B1: GNL (Galanthus nivalis) (protein)
# chain: MGHHHHHHHHYGTLENGHWLMVGMSIFSKDRTVELRMQDDGKLAIYYNDHCAWQSTAQQVNNAKGAVMQGDGNFCIYDKNGKATWHTNTAAPSGDSHTFVSVQDDGNLVLYKNNGATPIWSSKSNK
# Experiments:
# Experiment in all cases: glycan array binding signal (z-score within array); higher = stronger binding
# Details in all cases: glycan notation: IUPAC condensed, linker removed
# [1] = target: Fuc(a1-2)Gal(b1-4)GlcNAc(b1-2)Man
# Summary of the method: (§1)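 The Consortium for Functional Glycomics database supplied 3228 glycan arrays, of which those lacking an available protein sequence were dropped. The binding signal, a within-array Z-score, was averaged across arrays of the same protein sequence and across linkers. Negative scores can be read as non-binding.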
# [2] = target: Fuc(a1-2)[Gal(a1-3)]Gal(b1-3)GalNAc(b1-3)Gal(a1-4)Gal(b1-4)Glc
# Summary of the method: as §1
# [3] = target: Fuc(a1-2)[GalNAc(a1-3)]Gal(b1-4)GlcNAc(b1-2)Man(a1-3)[Fuc(a1-2)[GalNAc(a1-3)]Gal(b1-4)GlcNAc(b1-2)Man(a1-6)]Man(b1-4)GlcNAc(b1-4)[Fuc(a1-6)]GlcNAc
# Summary of the method: as §1
# [4] = target: Fuc(a1-3)[Gal3S(b1-4)]Glc
# Summary of the method: as §1
# [5] = target: Fuc(a1-3)[GalNAc(b1-4)]GlcNAc6S
# Summary of the method: as §1
# [6] = target: Fuc(b1-3)GlcNAc
# Summary of the method: as §1
# [7] = target: Gal(a1-3)Gal(b1-4)GlcNAc(b1-2)Man(a1-3)[Gal(a1-3)Gal(b1-4)GlcNAc(b1-2)Man(a1-6)]Man(b1-4)GlcNAc(b1-4)GlcNAc
# Summary of the method: as §1
# [8] = target: Gal(a1-3)Gal(b1-4)[Fuc(a1-3)]GlcNAc(b1-2)Man(a1-3)[Gal(a1-3)Gal(b1-4)[Fuc(a1-3)]GlcNAc(b1-2)Man(a1-6)]Man(b1-4)GlcNAc(b1-4)GlcNAc
# Summary of the method: as §1
# [9] = target: Gal(a1-4)Gal(b1-3)GlcNAc(b1-2)Man(a1-3)[Gal(a1-4)Gal(b1-3)GlcNAc(b1-2)Man(a1-6)]Man(b1-4)GlcNAc(b1-4)GlcNAc
# Summary of the method: as §1
# [10] = target: Gal(a1-4)Gal(b1-4)GlcNAc(b1-2)Man(a1-3)[Gal(a1-4)Gal(b1-4)GlcNAc(b1-2)Man(a1-6)]Man(b1-4)GlcNAc(b1-4)GlcNAc
# Summary of the method: as §1
# [11] = target: Gal(b1-3)GalNAc
# Summary of the method: as §1
# [12] = target: Gal(b1-3)GalNAc(b1-4)Gal(b1-4)Glc
# Summary of the method: as §1
# [13] = target: Gal(b1-3)GlcNAc(a1-3)Gal(b1-4)GlcNAc
# Summary of the method: as §1
# [14] = target: Gal(b1-3)GlcNAc(b1-2)Man
# Summary of the method: as §1
# [15] = target: Gal(b1-3)GlcNAc(b1-2)Man(a1-3)[Gal(b1-3)GlcNAc(b1-2)Man(a1-6)]Man(b1-4)GlcNAc(b1-4)GlcNAc
# Summary of the method: as §1
# [16] = target: Gal(b1-3)GlcNAc(b1-3)Gal(b1-3)GlcNAc
# Summary of the method: as §1
# [17] = target: Gal(b1-4)GalNAc(a1-3)[Fuc(a1-2)]Gal(b1-4)GlcNAc
# Summary of the method: as §1
# [18] = target: Gal(b1-4)GlcNAc(b1-2)Man(a1-3)[Gal(b1-4)GlcNAc(b1-2)Man(a1-6)]Man(b1-4)GlcNAc(b1-4)GlcNAc
# Summary of the method: as §1
# [19] = target: Gal(b1-4)GlcNAc(b1-2)Man(a1-3)[GlcNAc(b1-2)Man(a1-6)]Man(b1-4)GlcNAc(b1-4)GlcNAc
# Summary of the method: as §1
# [20] = target: Gal(b1-4)GlcNAc(b1-2)Man(a1-3)[Man(a1-6)]Man(b1-4)GlcNAc(b1-4)GlcNAc
# Summary of the method: as §1
# [21] = target: Gal(b1-4)GlcNAc(b1-2)Man(a1-6)[GlcNAc(b1-2)Man(a1-3)]Man(b1-4)GlcNAc(b1-4)GlcNAc
# Summary of the method: as §1
# [22] = target: Gal(b1-4)GlcNAc(b1-3)Gal(b1-4)GlcNAc(b1-2)[Gal(b1-4)GlcNAc(b1-3)Gal(b1-4)GlcNAc(b1-6)]Man(a1-6)[Gal(b1-4)GlcNAc(b1-3)Gal(b1-4)GlcNAc(b1-2)Man(a1-3)]Man(b1-4)GlcNAc(b1-4)[Fuc(a1-6)]GlcNAc
# Summary of the method: as §1
# [23] = target: Gal(b1-4)GlcNAc(b1-3)Gal(b1-4)GlcNAc(b1-3)[Gal(b1-4)GlcNAc(b1-3)Gal(b1-4)GlcNAc(b1-6)]GalNAc
# Summary of the method: as §1
# [24] = target: Gal4S(b1-4)GlcNAc
# Summary of the method: as §1
# [25] = target: Gal6S(b1-4)Glc6S
# Summary of the method: as §1
# [26] = target: GalNAc(a1-3)Gal
# Summary of the method: as §1
# [27] = target: GalNAc(a1-3)GalNAc(b1-3)Gal(a1-4)Gal(b1-4)Glc
# Summary of the method: as §1
# [28] = target: GalNAc(b1-4)GlcNAc(b1-2)Man(a1-3)[GalNAc(b1-4)GlcNAc(b1-2)Man(a1-6)]Man(b1-4)GlcNAc(b1-4)GlcNAc
# Summary of the method: as §1
# [29] = target: GalNAc3S(b1-4)GlcNAc
# Summary of the method: as §1
# [30] = target: GalNAc6S(b1-4)GlcNAc
# Summary of the method: as §1
# [31] = target: Glc(a1-6)Glc(a1-6)Glc(a1-6)Glc
# Summary of the method: as §1
binder,measurement,setting,value
B1,glycan array binding signal (z-score),[1],-0.231
same,glycan array binding signal (z-score),[2],-0.172
same,glycan array binding signal (z-score),[3],-0.207
same,glycan array binding signal (z-score),[4],-0.237
same,glycan array binding signal (z-score),[5],-0.181
same,glycan array binding signal (z-score),[6],-0.156
same,glycan array binding signal (z-score),[7],3.44
same,glycan array binding signal (z-score),[8],-0.054
same,glycan array binding signal (z-score),[9],4.92
same,glycan array binding signal (z-score),[10],5.71
same,glycan array binding signal (z-score),[11],-0.233
same,glycan array binding signal (z-score),[12],-0.061
same,glycan array binding signal (z-score),[13],-0.174
same,glycan array binding signal (z-score),[14],-0.16
same,glycan array binding signal (z-score),[15],4.54
same,glycan array binding signal (z-score),[16],-0.228
same,glycan array binding signal (z-score),[17],-0.257
same,glycan array binding signal (z-score),[18],4.76
same,glycan array binding signal (z-score),[19],3.92
same,glycan array binding signal (z-score),[20],10.9
same,glycan array binding signal (z-score),[21],7.59
same,glycan array binding signal (z-score),[22],-0.241
same,glycan array binding signal (z-score),[23],-0.222
same,glycan array binding signal (z-score),[24],-0.212
same,glycan array binding signal (z-score),[25],-0.207
same,glycan array binding signal (z-score),[26],-0.25
same,glycan array binding signal (z-score),[27],-0.305
same,glycan array binding signal (z-score),[28],-0.248
same,glycan array binding signal (z-score),[29],-0.219
same,glycan array binding signal (z-score),[30],-0.21
same,glycan array binding signal (z-score),[31],-0.121
